This note sets out measurements from the supplement of paper PMC3898565.

Each structure is given as a SMILES string. Where “and” joins values, the source holds several entries; their conditions need not be identical. Equal entries are not always repeated. ± gives the uncertainty stated by the source.

A word on the cell viability: it is a read-out of living cells in per cent, often relative to untreated cells.
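Note: viable cell number estimated from Alamar Blue fluorescence read at 560/90, part of a single-dose primary screen of an FDA-approved drug library.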

This assay concerns U87. The assay is described as follows: cell viability relative to vehicle control; higher = less growth inhibition (less active). The conditions noted are these: 10 µM; 72 h.
Turning to `CC(C)C[C@H](NC(=O)[C@@H](COC(C)(C)C)NC(=O)[C@H](Cc1ccc(O)cc1)NC(=O)[C@H](CO)NC(=O)[C@H](Cc1c[nH]c2ccccc12)NC(=O)[C@H](Cc1cnc[nH]1)NC(=O)[C@@H]1CCC(=O)N1)C(=O)N[C@@H](CCCNC(=N)N)C(=O)N1CCC[C@H]1C(=O)NNC(N)=O`, the cell viability was determined as 101.1 ± 0.58%.
Turning to `CC(C)NCC(O)COc1ccc(COCCOC(C)C)cc1` (centres undefined), the cell viability amounted to 104 ± 2.4%.
The same measure for `COc1ccc2[nH]c([S+]([O-])Cc3ncc(C)c(OC)c3C)nc2c1` (centres undefined): 105% and 106%; for `CC(C(O)c1ccc(O)cc1)N1CCC(Cc2ccccc2)CC1` (centres undefined) [Ifenprodil]: 99.5 ± 1.3%.
The same measure for `COc1cccc2c1C(=O)c1c(O)c3c(c(O)c1C2=O)C[C@@](O)(C(=O)CO)C[C@@H]3O[C@H]1C[C@H](N)[C@@H](O)[C@H](C)O1`: 23.3 ± 0.39%; for `CC(=O)O[C@H]1C[C@@H]2CC[C@@H]3[C@H](CC[C@@]4(C)[C@H]3C[C@H]([N+]3(C)CCCCC3)[C@@H]4OC(C)=O)[C@@]2(C)C[C@@H]1N1CCCCC1`: 103.2 ± 0.3%.
On to `C=CC1=C(C(=O)O)N2C(=O)[C@@H](NC(=O)/C(=N\OCC(=O)O)c3csc(N)n3)[C@H]2SC1`, for which the cell viability came out at 103.9 ± 0.8%.
As for `C#C[C@]1(O)CC[C@H]2[C@@H]3CCC4=CC(=O)CC[C@@H]4[C@H]3CC[C@@]21CC`, the cell viability was 105.5 ± 0.58%.
Consider `Cc1c(O)c(=O)ccn1C`, for which the cell viability amounted to 102 ± 5.2%.
The same measure for `CC[C@H](C)C(=O)O[C@H]1C[C@H](O)C=C2C=C[C@H](C)[C@H](CC[C@@H](O)C[C@@H](O)CC(=O)O)[C@H]21` [PRAVASTATIN Sodium]: 105.9 ± 0.46%; for `COc1ccccc1N1CCN(CC(O)COc2cccc3ccccc23)CC1` (centres undefined): 99.6 ± 1.9%.
Take `CN1CCN2c3ncccc3Cc3ccccc3C2C1` (centres undefined): the cell viability amounted to 108 ± 2.1%.
The figure for `CN(C)CCC=C1c2ccccc2COc2ccccc21` [Doxepin] is 101.6 ± 0.79%.
The same measure for `COc1cc([C@@H]2c3cc4c(cc3[C@@H](O[C@@H]3O[C@@H]5CO[C@@H](C)O[C@H]5[C@H](O)[C@H]3O)[C@H]3COC(=O)[C@H]23)OCO4)cc(OC)c1O` [Etoposide]: 70.5 ± 4.8%.
With `Cc1[nH]cnc1CN1CCc2c(c3ccccc3n2C)C1=O`, the cell viability came out at 93.5 ± 2.2%.
With `N#Cc1ccc(C(c2ccc(C#N)cc2)n2cncn2)cc1`, the cell viability came to 103 ± 1.3%.
As to `CCOc1cc(CC(=O)N[C@@H](CC(C)C)c2ccccc2N2CCCCC2)ccc1C(=O)O`, the cell viability is 105 ± 1.5%.
The figure for `COc1cc(CNC(=O)CCCC/C=C/C(C)C)ccc1O` [Capsaicin] is 109 ± 1.5%; for `CC(C)(C)NC(=O)[C@@H]1CN(Cc2cccnc2)CCN1C[C@@H](O)C[C@@H](Cc1ccccc1)C(=O)N[C@H]1c2ccccc2C[C@H]1O` it is 105.6 ± 0.74%; for `CC[C@H]1OC(=O)[C@H](C)C(=O)[C@H](C)[C@@H](O[C@@H]2O[C@H](C)C[C@H](N(C)C)[C@H]2O)[C@](C)(OC)C[C@@H](C)C(=O)[C@H](C)[C@H]2N(CCCCn3cnc(-c4cccnc4)c3)C(=O)O[C@]12C` it is 103.4 ± 0.35%.
The figure for `Nc1ncnc2c1ncn2[C@@H]1O[C@H](CO)C[C@@H]1O` [3'-deoxydenosine] is 100.2 ± 0.64%; for `COc1ccc(CC(C)NCC(O)c2ccc(O)c(NC=O)c2)cc1` (centres undefined) it is 98.7 ± 1.3%; for `C[C@]12CC[C@@H]3c4ccc(OS(=O)(=O)O)cc4CC[C@H]3[C@@H]1CCC2=O` it is 110.8 ± 0.43%.
The figure for `O=c1ncc(F)c[nH]1` [5-fluoro-2-pyrimidone] is 106.8 ± 0.67%; for `NC[C@H]1CC[C@H](C(=O)Oc2ccc(CCC(=O)O)cc2)CC1` it is 104.6 ± 0.48%.
Take `CO[C@H]1/C=C/O[C@@]2(C)Oc3c(C)c(O)c4c(O)c(c(/C=N/N5CCN(C6CCCC6)CC5)c(O)c4c3C2=O)NC(=O)/C(C)=C\C=C\[C@H](C)[C@H](O)[C@@H](C)[C@@H](O)[C@@H](C)[C@H](OC(C)=O)[C@@H]1C`: the cell viability worked out at 93.7 ± 1.3%.
The figure for `CC(=O)O[C@]1(C(C)=O)CC[C@H]2[C@@H]3C=C(C)C4=CC(=O)CC[C@]4(C)[C@H]3CC[C@@]21C` is 101 ± 1.2%; for `CC(C(=O)O)c1ccc(-c2ccccc2)c(F)c1` (centres undefined) [Flurbiprofen] it is 105 ± 12%.
The figure for `CC(=O)Oc1ccccc1C(=O)Nc1ncc([N+](=O)[O-])s1` is 103 ± 2.3%; for `Nc1nc(O)c2ncn(CCC(CO)CO)c2n1` it is 103 ± 2.2%; for `O=C(c1ccccc1)c1ccc2n1CCC2C(=O)O` (centres undefined) [Ketorolac Tromethamine] it is 101.2 ± 0.98%.
`CN(C)CCCC1(c2ccc(F)cc2)OCc2cc(C#N)ccc21` (centres undefined) [Citalopram]: the cell viability was 102 ± 1.4%.
The same measure for `CN1[C@@H](CC(=O)c2ccccc2)CCC[C@H]1C[C@H](O)c1ccccc1`: 98.58 ± 0.82%; for `CC[N+](C)(CC)CCOC(=O)C(O)(c1ccccc1)C1CCCCC1` (centres undefined): 109 ± 1.3%.
